The list is not random: actives were taken first. Their share in the collection is about 19%.
DT40 TDP1 CPT – growth inhibition of DT40 Tdp1-/-;hTDP1 cells with camptothecin (screen for TDP1 inhibitors); chicken DT40 Tdp1-/-;hTDP1 cells + 20 nM CPT, ATP luminescence, 48 h; Potency, µM (top dose mostly 46.2 µM), inactives show top-dose activity change, negative = growth inhibition, actives largely listed as inhibitors; hit rate 12% among 420,000; also: potency is read from the fitted curve at half-maximal effect; nearly all actives have a fitted effect of over 55% in size
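Chicken DT40 Tdp1-/- cells complemented with human TDP1, 400 cells/well, exposed to compounds plus 20 nM camptothecin for at least 48 h at 37 C; viability read as ATP content by CellTiter-Glo luminescence.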
HT1080 IDH1KD tx – kills HT-1080 cells with IDH1 knockdown. HT-1080 IDH1 knockdown viability, ATP luminescence, 48 h. AID 686971. Potency, µM (highest dose often 46.1 µM), without a hit: at the highest dose activity, negative = toxicity, most hits filed as cytotoxic. hit rate 2% among 360,000;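 also: potency is read from the fitted curve at half-maximal effect; 0% = DMSO wells and -100% = cell-free medium wells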
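Knockdown cells (IDH1KD HT-1080) received compounds 2 h after plating at 750 cells/well and were kept 48 h at 37 °C in 5% FBS RPMI. A CellTiter-Glo luminescence read gave % activity for curve fitting.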
IL1B secr inh – inflammasome signaling inhibition, IL-1 beta readout; THP-1 LPS/ATP IL-1B secretion, AlphaLISA, 16 h; active compounds read low; activity change, % at 57.5 µM; hit rate 4.7% among 360,000; AID 743279; in the data active = activity change below about -50%; inconclusive = mostly about -30% to -49%
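Secreted IL-1B measured by AlphaLISA bead assay after 16 h compound exposure of THP-1 cells; compounds (final up to 57.5 uM) added 1 h before LPS (250 ng/mL) and ATP (1.25 mM) stimulation; lower signal means less secretion.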
HT1080-NT tox – kills 2HG-producing HT-1080-NT fibrosarcoma cells. hit rate 1.6% among 360,000. HT-1080-NT fibrosarcoma viability, CellTiter-Glo ATP luminescence, 48 h. Potency, µM (titrated, usually from 46.1 µM), without a hit: top-dose activity, negative = less viability, hits mostly cytotoxic. AID 686970;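 also: NT is the 2HG producing partner of a matched IDH1 knockdown line; potency is read from the fitted curve at half-maximal effect; 0% = DMSO-treated cells and -100% = media-only wells without cells; nearly all actives have a fitted effect of over 55% in size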
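Viability by CellTiter-Glo luminescence after 48 h compound exposure at 37C of HT-1080-NT cells (750/well, RPMI, 5% FBS). % activity scaled between DMSO wells and medium-only wells, then curve-fitted and categorized by curve class.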
DT40 TDP1 no CPT – qHTS for Inhibitors of human tyrosyl-DNA phosphodiesterase 1 (TDP1): qHTS in cells in absence of CPT; DT40 Tdp1-/- hTDP1 cells, no CPT, ATP luminescence, 48 h; hit rate 15% among 420,000; Potency, µM (titrated, usually from 46.2 µM), for inactives: at the top dose activity change, negative = growth inhibition, hits mostly inhibitors; also: potency is read from the fitted curve at half-maximal effect; nearly all actives have a fitted effect of over 55% in size
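Chicken DT40 Tdp1-/- cells complemented with human TDP1, screened without camptothecin (DMSO vehicle only), 400 cells/well. Compounds pin-transferred, cells incubated at 37 °C for at least 48 hr. Growth read as ATP-dependent luminescence (CellTiter-Glo, 30 min at RT).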
* hit, by the source's call; i = inactive; ? = inconclusive; . = no result given. Unless noted, calls follow the shape of the dose curve; as a rule, active = well fitted curve in the direction sought with a large enough effect; inconclusive = small, poorly fitted or top-dose-only effect, or another doubt; inactive = no such curve, though single readings can be large; an effect the other way counts as inactive or inconclusive. Unless noted, % is scaled to controls: 0 for no effect and ±100 for the full control effect.

SMILES	DT40 TDP1 CPT	HT1080 IDH1KD tx	IL1B secr inh	HT1080-NT tox	DT40 TDP1 no CPT
CN(Cc1cccs1)c1nc(-c2cccnc2)nc2ccccc12	23µM*	-3%	-92*	-5%	?
Cn1cc(-c2nc3cncnc3n(Cc3ccccc3Cl)c2=O)c2ccccc21	-3%	.	.	.	-9%
CCC(=O)C1=C(c2cccc(OC)c2)N(C(=O)CC)n2c(nnc2C2CCCCC2)S1	8.2µM*	.	.	.	12µM*
COc1cc2cc(-c3ccc(OC)c(OC)c3C)nc(N)c2cc1OC	5.2µM*	1.3µM*	5	8.2µM*	5.8µM*
O=C(O)Cn1c(-c2cccs2)cc2cc(Cl)ccc21	-18%	.	.	.	1%
CC(=O)c1ccccc1OCC(O)CN1CCN(CCN2C(=O)c3cccc4cccc(c34)C2=O)CC1 (stereo unspecified)	6.5µM*	?	?	?	6.5µM*
O=C(NCC1CC1)c1ccc(-c2cn[nH]c2)c2ccoc12	?	-10%	11	-1%	?
O=C(CSc1nc2ccccc2c(=O)[nH]1)c1cccs1	8.2µM*	-3%	18	-3%	16µM*
CCCC1=Nc2cc(C(=O)NC3CCCC3)ccc2Sc2ccc(C)cc21	1.5µM*	.	.	.	1µM*
CCOc1ccc(CNC(=O)c2ccc3nc(Cc4ccc(OC)cc4)oc3c2)cc1OC	18µM*	.	.	.	13µM*
CC(C)(C)C(c1nc2ccccc2[nH]1)n1c(-c2ccco2)nc2ccccc21 (stereo unspecified)	15%	5%	4	9%	20%
O=C(c1ccc(Cl)c(S(=O)(=O)N2CCCCC2)c1)N1CCN(c2ccccc2)CC1	23µM*	?	-17	-25%	?
CCOC(=O)C1(CCc2ccccc2)CCN(Cc2nccn2CC)CC1	?	?	6	?	18µM*
Cc1ccc(-c2nnc(N3CCN(C(=O)c4cccs4)CC3)c3ccccc23)cc1	?	-1%	-8	-8%	23µM*
CCOc1ccc(NC(=O)COC(=O)c2ccccc2OCc2ccccc2Br)cc1	4%	11%	.	10%	-8%
CCC(C)C(=O)Nc1nc(C)c(-c2csc(Nc3ccc(Cl)cc3)n2)s1 (stereo unspecified)	16µM*	-9%	-1	-2%	9.2µM*
Cc1ccc(C)c(N2CCN(C(c3ccc(N(C)C)cc3)c3nnnn3C(C)(C)C)CC2)c1 (stereo unspecified)	?	14%	-6	17%	?
CCOc1cc(NC(=S)NCC2CCCO2)c(OCC)cc1NC(=O)c1ccccc1C (stereo unspecified)	29µM*	8%	17	2%	?
CC[C@@]1(C(=O)OC)N[C@H](CN(C)C(=O)NC(C)C)[C@@H]2C(=O)N(C)C(=O)[C@@H]21	1%	6%	37	6%	-2%
O=C(Nc1ccc(NC(=S)NC(=O)c2cccs2)cc1)c1ccccc1	-19%	-22%	4	-4%	-19%
CCOC(=O)c1c(NC(NC(=O)C(C)C)C(Cl)(Cl)Cl)sc2c1CCC2 (stereo unspecified)	15µM*	-18%	1	-10%	16µM*
Cc1cc(C)cc(C(=O)Nc2ccc(N3CCN(C(=O)c4ccco4)CC3)cc2)c1	?	-3%	-52*	-3%	16µM*
Cc1cc(C(=O)N/N=C/c2ccc(N(C)C)o2)cs1	23µM*	-21%	11	-13%	16µM*
Cc1cccc(Oc2ccccc2NC(=O)CSCC(=O)Nc2cc(C)on2)c1	?	-25%	3	-11%	?
COc1ccccc1NC(=S)NCc1ccc(S(N)(=O)=O)cc1	-8%	5%	-6	23%	-21%
SMILES	DT40 TDP1 CPT	HT1080 IDH1KD tx	IL1B secr inh	HT1080-NT tox	DT40 TDP1 no CPT
CCc1ccc(C(=O)NNc2ccccc2F)cc1	-16%	?	?	?	-10%
CCCc1ccc2oc(C(=O)N(C)Cc3nccs3)c(C)c2c1	?	?	-13	?	?
Cc1ccc(C)c(S(=O)(=O)N2CCN(Cc3ccc(O)c4ncccc34)CC2)c1	5.8µM*	?	103	?	5.8µM*
CC1(C)N=C(SCC(=O)Nc2ccccc2)C(c2ccc(Cl)cc2)=N1	23µM*	-24%	-93*	-16%	15µM*
CN=C1c2cc3cc(OC)ccc3n2CCN1Cc1ccccc1	3.3µM*	23µM*	-91*	16µM*	2.9µM*
CCN(CC)S(=O)(=O)c1cc(C(=O)N2CCc3ccccc32)ccc1Cl	?	?	-28	?	9.2µM*
CC(CCc1ccccc1)NC(=O)CSc1nc(N)cc(N)n1 (stereo unspecified)	-16%	-1%	-7	-4%	7%
CC(C)(CO)NCc1cccc(OCc2ccc(Cl)cc2)c1	?	-27%	?	?	?
O=C(Nc1ccc(F)cc1)C1CCCN1S(=O)(=O)c1ccc(Br)cc1 (stereo unspecified)	?	0%	-8	1%	-23%
CC1CCN(C(=O)Cn2c3ccccc3c3nc4n(c(=O)c32)CCS4)CC1	-19%	0%	-6	-10%	?
COc1ccccc1NS(=O)(=O)c1ccc(C(N)=O)cc1	11%	-10%	-9	-5%	-22%
Cc1ccc(-c2ocnc2C(=O)N2CCN(C(=O)c3cccs3)CC2)cc1	10%	12%	-9	12%	-6%
O=C(c1ccc2nccnc2c1)N1CCN(c2ccccc2)CC1	6%	9%	-13	14%	13%
O=[N+]([O-])c1cc2c(cc1Br)-c1ccccc1C2	-9%	-14%	37	-1%	26µM*
C=CCn1c(COc2ccc3c(c2)CCCC3)nnc1SCC(=O)Nc1cccc(SC)c1	?	?	-22	?	?
Cc1ccn2cc(-c3ccc(NS(=O)(=O)c4ccccc4)cc3)nc2c1	?	-19%	1	-8%	29µM*
COc1ccccc1-c1nnc(-c2ccc(N3CCOCC3)cc2)o1	?	6%	?	4%	21µM*
CC(C)OCCCNC(=O)C1CCN(S(=O)(=O)N2CCCC2)CC1	-8%	8%	-9	3%	-3%
CCCCCCCCN1C(=O)[C@H](CC(=O)NCCCOC)C[C@@]2(C(=O)OC)CC(C)(C)CC=C12	?	?	-15	?	15µM*
COc1ccc(-c2csc(NC(=O)Cc3cc(OC)c(OC)c(OC)c3)n2)cc1OC	21µM*	?	?	-11%	18µM*

Screening data deposited in PubChem by National Center for Advancing Translational Sciences (NCATS).
